Compound activity (PubChem)
Rows were chosen to be rich in hits. Some 4% of all compounds tested hit in one or more screens of this group.
BoNT F protease = blocks Botulinum neurotoxin F light chain protease | AID 588497 | Multiplex microsphere protease cleavage assay, flow cytometry | 360,000 compounds, 0.22% hits | inhibition, % at 10 µM; in the data active means inhibition above about 35%, passing the limit was not always enough; inconclusive means no clear call, values can overlap the other calls; further: plate controls were buffer without enzyme for full effect and enzyme alone for no effect
MazEF act = increases E. coli MazEF RNase cleavage of RNA | P0AE70 | FAM/BHQ RNA-DNA oligo cleavage fluorescence, 5 h | activation, % at 20 µM | 350,000 compounds, 0.32% hits | AID 504720; in the data active means activation above about 50%
VHR inh abs = DUSP3 (human) phosphatase inhibition; P51452; recombinant VHR phosphatase, pNPP absorbance; inhibition, % at 13.3 µM; 290,000 compounds, 0.52% hits; in the data active means inhibition above about 50%
Anthrax LF inh2 = inhibitors of Bacillus anthracis lethal factor protease; 360,000 compounds, 0.12% hits; multiplex microsphere protease cleavage assay, LF; inhibition, % at 10 µM; P15917; further: plate controls were buffer without enzyme for full effect and enzyme alone for no effect
BoNT A protease = blocks Botulinum neurotoxin A light chain protease. multiplex microsphere protease substrate cleavage, flow cytometry. inhibition, % at 10 µM. AID 588499. 360,000 compounds, 0.17% hits; further: plate controls were buffer without enzyme for full effect and enzyme alone for no effect
Autofluor counter = counter-screen for toxin protease inhibitors: compound fluorescence. compound autofluorescence counterscreen, microsphere flow cytometry; stronger effect = higher value. fluorescence intensity (concentration not given with the values). 360,000 compounds, 3.1% hits. AID 624483; in the data active means fluorescence intensity above about 16000; inconclusive means no clear call, values can overlap the other calls
* hit, by the source's call; ? = inconclusive; . = no result given. Unless noted, no stated cut-off is given here; in the data, active means inhibition above about 30%; inconclusive means no clear call, values can overlap the other calls; inactive means below that.

SMILES	BoNT F protease	MazEF act	VHR inh abs	Anthrax LF inh2	BoNT A protease	Autofluor counter
CCN1C(=O)/C(=C/N(C)C)c2ccccc21	-4.8	11.8	15.3	1.8	-0.2	16312*
Cn1c(-n2c(CCCN3C(=O)c4ccccc4C3=O)nc3ccccc3c2=O)nc2ccccc21	-5.1	3.5	10.4	-1.4	0.0	5530
CCCCn1c(CN2CCN(c3ccccc3)CC2)nc2c1c(=O)n(C)c(=O)n2C	7.4	-4.7	19.3	2.3	0.4	5771
CC(=O)Oc1ccc(NC(=O)C2CCCCC2)c(C(=O)O)c1	4.2	7.5	13.4	-3.3	4.9	20737*
O=C(NC1CCCC1)c1sc(=S)n2c1[nH]c(=O)c1ccccc12	-6.8	-11.7	37.3	1.7	-0.8	9563
COc1ccccc1C(=O)Nc1c(C)n(C)n(-c2ccccc2)c1=O	-1.0	7.4	4.9	0.1	-1.1	22949*
COc1ccc2[nH]c(C)c(CCNC(=S)Nc3cccc(C)c3)c2c1	-6.1	0.5	-18.5	3.0	-0.4	4317
CCN(CC)CCCOc1nc(C)nc2c1oc1ccccc12	-0.9	7.9	21.7	1.8	0.3	23099*
COC(=O)c1cn[nH]c1NC(=S)Nc1ccc(Cl)c(Cl)c1	-9.0	-2.2	-4.1	-5.7	-0.3	9891
C=C(C)CSc1nc2nc(C)c(Br)cc2[nH]1	-1.4	.	30.9	0.9	-0.2	22023*
O=C(Oc1oc(-c2ccco2)nc1C=Nc1ccccc1)c1ccco1	?	-1.9	-16.1	5.1	0.4	4086
Cc1nnc(NC(=O)CSc2nnc(CNC(=O)C34CC5CC(CC(C5)C3)C4)n2C2CCCCC2)s1	-0.4	10.2	-1.9	-3.1	-0.6	6773
Cc1cccc(C)c1N1C(=O)C2ON(c3ccccc3)C(c3ccncc3)C2C1=O (stereo not given)	-4.0	-4.1	20.3	0.4	?	22531*
Cc1cc(S(=O)(=O)NCCN(C)C)c(C)s1	1.0	-1.5	23.2	-0.5	0.3	22830*
OCCN(Cc1nc(-c2ccc3c(c2)OCO3)no1)Cc1cccs1	3.3	1.4	57.8*	2.1	0.7	3637
CCOC(=O)C[C@H]1c2ccc(C(F)(F)F)cc2S(=O)(=O)N1C(C)C	0.0	0.0	.	-1.9	0.0	4095
N#Cc1c(-c2ccccc2F)cc(C2CC2)nc1SCC(=O)c1cccs1	-12.6	65.4*	3.4	1.8	8.4	2735
O=C(c1ccc2c(=O)n(-c3ccccc3)c(=O)[nH]c2c1)N1CCN(c2ccc(F)cc2)CC1	1.2	0.0	29.4	-11.0	-0.2	5921
CCN1/C(=C/c2ccc3cccc(C)c3[n+]2CC)Sc2ccccc21	-18.2	73.2*	18.6	18.3	79.4*	8752
CCCCN(C)C(=O)c1ccc(Nc2nc(C(N)Cc3ccccc3)cs2)nc1 (stereo not given)	-12.8	.	.	-5.6	-1.0	4178
CCCc1nc(-c2cc3ccc(C)cc3[nH]c2=O)no1	-4.0	5.4	7.5	-8.0	-0.6	5831
CN(C)CCOc1ncnc2c1oc1ccccc12	2.9	-9.2	10.5	0.2	3.0	18425*
COc1ccc(-n2c(SCC(=O)N(C)C3CCS(=O)(=O)C3)nc3ccc(O)cc3c2=O)cc1OC (stereo not given)	2.2	10.4	.	-0.2	0.7	3992
CS(=O)(=O)N1CCc2cc(C(=O)N3CCN(c4ccccc4F)CC3)ccc21	-7.9	-26.0	1.8	0.4	-1.1	6024
O=C(Cn1c(C(F)(F)F)nc2ccccc21)c1ccc(Cl)cc1	2.4	3.3	-7.3	3.0	3.0	18546*
SMILES	BoNT F protease	MazEF act	VHR inh abs	Anthrax LF inh2	BoNT A protease	Autofluor counter
CCc1c(O)nc(SCc2ccccc2)n(C(C)CC)c1=O (stereo not given)	-1.3	1.1	10.9	0.5	-1.4	21259*
CSc1nnc(C)c(=O)[nH]1	-8.1	3.1	-13.9	-1.6	-4.8	25237*
COc1ccccc1-c1nnc2sc(COc3ccc(Cl)cc3Cl)nn12	-15.8	4.2	19.2	-1.8	-0.2	6462
COc1ccc(/C=C(\C#N)C(=O)NCCc2ccccc2)cc1OCc1ccccc1	-5.1	83.6*	2.6	-1.5	0.3	2081
COC(=O)Cc1cc(=O)[nH]c(/N=C(\N)Nc2ccc(C)cc2C)n1	4.7	4.0	2.8	5.6	0.2	3049
CC1(C)NC(=O)N(CC(=O)Nc2nc(-c3ccc(F)cc3)cs2)C1=O	1.4	1.3	10.4	-8.0	3.1	18087*
CCc1noc(C)c1C(=O)OCC(=O)c1ccc(OC)c(OC)c1	3.4	-1.0	.	-5.3	-0.4	3159
CCOc1ccc(CCNC(=O)C2CCN(c3nn4c(=O)cc(C)nc4s3)CC2)cc1	0.1	3.6	3.5	-11.8	0.2	3943
